Source: PubChem BioAssay AID778 (Sanford-Burnham Center for Chemical Genomics, 2007)
Out of some 96,000 compounds screened, about 20,000 (21%) were called active.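 Rule for the calls: active = CYP2C19 inhibition above a set limit at 5 µM in the primary screen (cut at about 50% in these data); inactive = the rest.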 Only a sample is shown.

Each compound was assayed against Cytochrome P450 2C19 (Homo sapiens) (UniProt P33261) (assay: blockers of cytochrome P450 2C19 activity – biochemical, luminescence, ADME assay, primary screen (AID 778;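 note: plate controls were negative control wells for no effect and 2.5 mM tranylcypromine positive control for full effect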)). Settings: CYP2C19 Supersomes, luciferin-H EGE luminescence, 30 min; at 5 µM; stronger effect = higher value.
Cytochrome P450 2C19 (Homo sapiens), sequence (P33261 whole entry, looked up): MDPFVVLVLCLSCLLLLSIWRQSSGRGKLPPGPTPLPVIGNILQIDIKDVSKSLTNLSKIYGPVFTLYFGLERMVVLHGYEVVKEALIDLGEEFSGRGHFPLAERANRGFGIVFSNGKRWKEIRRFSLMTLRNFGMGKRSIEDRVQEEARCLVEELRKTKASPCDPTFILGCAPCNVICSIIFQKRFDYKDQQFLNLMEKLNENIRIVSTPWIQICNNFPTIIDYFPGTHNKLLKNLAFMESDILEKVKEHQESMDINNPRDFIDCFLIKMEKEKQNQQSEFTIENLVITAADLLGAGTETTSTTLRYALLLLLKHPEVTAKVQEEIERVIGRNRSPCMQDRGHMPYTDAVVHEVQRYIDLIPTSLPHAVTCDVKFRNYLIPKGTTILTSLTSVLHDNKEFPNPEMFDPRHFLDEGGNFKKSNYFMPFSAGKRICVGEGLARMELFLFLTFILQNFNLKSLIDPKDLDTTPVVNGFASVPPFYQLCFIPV

inhibition, inactive:
CCOc1ccc(S(=O)(=O)N2CCCCCC2)c2ccccc12 32.3%
O=c1[nH]nc(CSCc2ccccc2Cl)[nH]1 1.4%
O=C(NC12CC3CC(CC(C3)C1)C2)N1CCCC(CO)C1 (centres undefined) 6.5%
Cc1ccc(S(=O)(=O)N2CCC(C(=O)N[C@@H](C)C(=O)NCCc3ccccc3)CC2)cc1 10.5%
O=C(CSc1nc2cc3c(cc2c(=O)n1CCC1=CCCCC1)OCO3)NCc1ccco1 7.2%
Cc1n[nH]c(=O)n1-c1ccc(Oc2ccccc2)cc1 18.5%
Cc1ccc(C)c2[nH]c(=O)c(CCNC(=O)CC(C)C)cc12 29.7%
Cc1ccc(CCN2CC(C(=O)O)CC2=O)cc1 (centres undefined) -0.5%
CCOC(=O)c1c(NC(C)=O)sc2c(O)c(Br)ccc12 3.8%
Oc1c(C(c2ccccn2)N2CCOCC2)ccc2cccnc12 (centres undefined) -8.6%
Cc1cc2nc(C)n(CCCNC(=O)Nc3ccccc3)c2cc1C 20.3%
COc1ccc(CNC(=O)c2cc3c(=O)n4ccccc4nc3n(CC3CCCO3)c2=N)cc1 (centres undefined) 6.2%
Cc1cccc(-n2c(N)c(C(=O)N3CCN(C)CC3)sc2=S)c1 6.5%
FC(F)(F)c1nnc2sc(-c3ccco3)nn12 10.3%
CCOC(=O)Cc1csc(NC(=O)C(C)(C)C)n1 15.4%
O=c1ccc2cc(S(=O)(=O)N3CCN(c4ccccc4)CC3)ccc2o1 1.3%
CCOC(=O)c1c(NC(=O)CCCN2CCOCC2)sc2c1CC(C)(C)OC2 9.3%
S=C(NCc1ccc(Cl)cc1)NC12CC3CC(CC(C3)C1)C2 47.3%
O=C(Nc1ccc(F)c(Cl)c1)C1CCN(S(=O)(=O)c2cccnc2)CC1 41.7%
Oc1c(C=Nc2cccc3nsnc23)ccc2ccccc12 45.4%
O=C(Nc1ccon1)c1sc2ccccc2c1Cl 1.4%
O=C(COc1ccccc1F)NC1CC1 -8.2%
N/C(=N\OC(=O)CCc1ccccc1)c1ccc(Cl)cc1 -1.3%
O=C(O)c1ccc(NC(=O)C2CCCCC2)cc1 -21.5%
C=CCn1c(C(C)NC(=O)CC)nc2ccccc21 (centres undefined) -3.9%
Cn1c(=O)[nH]c(=O)c2c1nc(Br)n2CCCCSc1nc2ccccc2o1 38.5%
Cc1ccc(C(c2nnnn2CS(=O)(=O)c2ccc(C)cc2)N2CCC(C)CC2)cc1 (centres undefined) 3.8%
O=C(O)CC(Cn1cnnn1)c1ccccc1 (centres undefined) -11.5%
COc1ccc(C(=O)Cn2nnc(-c3ccc(N4CCOCC4)cc3)n2)cc1OC -8.3%
O=C(Nc1ccccc1N1CCCCC1)c1ccc2nccnc2c1 6.8%
Cc1cc(Cl)c(S(=O)(=O)NCc2cccnc2)cc1OCC(N)=O -7.3%
Cc1cc(Nc2ccccc2)nc(N)n1 -8.2%
CC1CCN(c2nc3c(c(=O)[nH]c(=O)n3C)n2CCCc2ccccc2)CC1 18.4%
Cc1sc2c(c1C)c(=O)n(-c1ccccc1)c1nncn21 -7.8%
CCCOC(=O)c1[nH]c2c(c1C)C(=O)CC(c1cc(OC)c(OC)c(OC)c1)C2 (centres undefined) 38.4%
CCN1C(=O)/C(=C2\SC(N3CCCCC3)=NC2=O)c2ccccc21 19.9%
N#CC1=C(N)Oc2n[nH]c(CSc3ccccc3)c2C12C(=O)Nc1ccccc12 (centres undefined) 0.5%
S=C1SCN(CCN2CCOCC2)CN1Cc1ccccc1 25.3%
CCc1ccc2oc(-c3ccc(N)cc3)nc2c1 -5.5%
Cn1c(=O)cc(SCC(=O)N2CCN(C(=O)c3ccco3)CC2)c2ccccc21 -17%
COc1cc(=O)[nH]c(=O)n1C(=O)Cc1ccccc1 5.6%
O=C(NC1(C(F)(F)F)NC(=O)N(Cc2cccnc2)C1=O)c1ccccc1Cl (centres undefined) 39.8%
C=CCC(NCc1ccco1)c1ccc(OC)cc1 (centres undefined) -0.2%
COc1ccc(S(=O)(=O)N2CCCC(C(=O)N3CCN(C)CC3)C2)cc1C (centres undefined) 30%
C=C(C)CSc1nnc(-c2ccc(C)cc2)n1N 17%
CCCn1c(=O)c(-c2ccccc2)c(O)c2ccccc21 -13.5%
O=C(CN1CCN(c2ncc(C(F)(F)F)cc2Cl)CC1)Nc1ccc2c(c1)OCO2 22%
CCCNC(=O)N1CCN(C(=O)NCCC)CC1 4.5%
COc1cc(C(=S)N2CCOCC2)cc(OC)c1OC(=O)c1cc([N+](=O)[O-])c(C)c([N+](=O)[O-])c1 -0.1%
Cc1c2cn[nH]c(=O)c2c(C)n1Cc1ccc(F)cc1 48.3%
COc1ccccc1N1CCN(C(=O)CSc2nnc(-c3ccoc3C)o2)CC1 17.4%
CSc1ccc(NC(=O)N2CC(C)OC(C)C2)cc1 (centres undefined) 14.4%
COc1ccc(Cn2c(C)c(C)c(C#N)c2NC(=O)Nc2ccc(F)cc2)cc1 4.4%
Cc1nc2c(-c3ccccc3)c(C)[nH]n2c(=O)c1Cl -1%
CCc1ccccc1NC(=O)CSc1nnc([C@@H](NC(=O)OC(C)(C)C)C(C)C)o1 8%
O=C(OCC(=O)N1CCCC1)c1ccco1 0.8%
CCc1ccc(NC(=O)CS(=O)CC(=O)NCCCc2ccccc2)cc1 (centres undefined) 2.7%
N#Cc1c(/N=C/N2CCCC2)oc(-c2ccccc2)c1-c1ccccc1 45.7%
CN(C)c1cc[n+](Cc2ccccc2)cc1 -3.4%
Cc1cc(C(=O)COC(=O)CCCN2C(=O)c3ccccc3C2=O)c(C)n1C -0.8%
CC1CC(C)CN(CC(=O)Nc2ccc(S(N)(=O)=O)cc2)C1 (centres undefined) 4.7%
O=C(Cc1c(O)c2ccccc2[nH]c1=O)NCc1ccccc1 4.1%
O=C(NCCc1ccccn1)c1cc(C(=O)C2CCCCC2)c[nH]1 -1.5%
CCCCOc1ccc(CSC(=N)N)cc1[N+](=O)[O-] 16.6%
CC(=NCc1ccco1)c1c(C(F)(F)F)[nH]n(-c2nc3ccccc3s2)c1=O 28.3%
CCc1ccc2c(c1)cc(CN(C(=S)Nc1ccccc1Cl)C1CC1)c1nnnn12 -11.2%
COc1ccc(OCC(=O)N2CCN(C(=O)COc3ccccc3)CC2)cc1 19.3%
Nc1ccc(C(=O)OCC(=O)NC2CCCc3ccccc32)cc1[N+](=O)[O-] (centres undefined) 34.6%
Cc1occc1C(=O)Nc1nnc(C2CCCCC2)s1 -3.5%
COc1cc(OC)c(C(=O)NC2CC(C)(C)NC(C)(C)C2)cc1OC -7.8%
COC(=O)/C=C/C(=O)NCc1ccco1 -5.7%
CCN(CC)C(=O)CCC(=O)Nc1ccc(C(=O)OC)cc1 33.7%
Cc1ccc2nc3n(c(=O)c2c1)CCC3 -4.2%
COc1ccc(S(=O)(=O)NC2(C(F)(F)F)N=C3SCCN3C2=O)cc1 (centres undefined) -1.5%
NC(=O)C1CCN(C(=O)c2ccc(-c3ccccc3)cc2)CC1 9.6%
Cc1ccc(S(=O)(=O)N(C)CC(=O)NC2CCCC2)cc1 11.9%
C[C@H](NC(=O)NCCc1ccccc1)C(=O)O -17.1%
OC1CN=C2Sc3ccccc3N2C1 (centres undefined) -7.4%
CCOc1ccccc1C1C(C(=O)OC)=CN(C)C=C1C(=O)OC 33.6%

inhibition, active:
Cc1ccc(C(=O)Nc2ccc3c(c2)OCO3)cc1S(=O)(=O)N1CCCCC1 92.3%
CCOc1ccccc1C(=O)NCCCn1ccnc1 93.4%
Cn1c(=O)n(C)c2cc(S(=O)(=O)N3CCCc4ccccc43)ccc21 98.7%
O=C(CCN1c2ccccc2Sc2ccccc21)Nc1ccccc1 80.2%
CCOC(=O)/C(=C\c1ccc([N+](=O)[O-])cc1)C(=O)c1cc(C(C)=O)c(Nc2ccccc2)s1 62.8%
OC(COc1ccccc1)Cn1cc(Br)cn1 (centres undefined) 54.1%
c1ccc(Nc2nc(N3CCOCC3)c3ccccc3n2)cc1 55.6%
COc1ccccc1N1CCN(C(=O)c2cc3c(-c4ccc(Cl)cc4)nn(C)c3s2)CC1 74.1%
CCOC(=O)N1CCN(CC(=O)c2c(C)[nH]c3ccccc23)CC1 88%
CCOC(=O)c1cc2cc(-c3c(C(=O)OCC)oc4cc(O)cc(O)c4c3=O)ccc2o1 69.8%
C=CCNC(=O)c1sc(SC)cc1-c1ccc(Cl)cc1 83.9%
Cc1ccc(-c2noc(CSc3nnc(-c4ccncc4)n3-c3ccc(F)cc3)n2)cc1 58.3%
O=C(CCCn1c(SCC(=O)c2ccccc2)nc2ccccc2c1=O)NCC1CCCO1 (centres undefined) 58.1%
Cc1cccc(NC(=S)Nc2ccc(Br)cc2)c1 66.8%
CCOc1cc(C)c(Cl)cc1S(=O)(=O)n1nnc2ccccc21 66.1%
COc1ccc(S(=O)(=O)N2CCC(C(=O)N3CCc4ccccc4C3)CC2)cc1OC 53.6%
COC(=O)C1=C(C)OC(N)=C(C#N)C1c1cc(OC)ccc1OC (centres undefined) 53.3%
CC(C)Nc1ncnc2c1nnn2Cc1ccccc1 59.5%
COC(=O)Nc1ccc(S(=O)(=O)N(C)CC(F)(F)C(F)F)cc1 58.8%
Clc1ccc(C2CC(c3cccs3)n3ncnc3N2)cc1Cl (centres undefined) 81.9%
